The record followed here is PubChem BioAssay (Tox21).

SMILES strings stand for the structures. Activity calls are given as the source filed them. A call without a number means that no potency is given here. Calls follow the shape of the dose curve; as a rule, active = well fitted activation curve with a large enough effect in the repeat runs; inconclusive = weak or mixed curves; inactive = flat fitted curve, though single readings scatter.

The test is described as follows: A CellTox Green Cytotoxicity Assay to monitor cytotoxicity in HepG2 cells - 0 hour (AID 1224882). Also: nearly all actives have a fitted effect of over 35% in size. The conditions noted are these: CellTox Green fluorescence; series mostly up to 76.8 µM. The source says: National Center for Advancing Translational Sciences [NCATS]
NIH Chemical Genomics Center [NCGC]
U.S. Environmental Protection Agency [EPA]
National Institutes of Environmental Health Sciences [NIEHS]
National Toxicology Program [NTP]
Cell-based models are critical for drug discovery. Determining the natural cytotoxic effects resulting from test compounds is an essential research activity. A CellTox Green Cytotoxicity Assay to monitor cytotoxicity in real time of continues cell culture during 40 hours of the compound treatment was used to screen Tox21 10K library compounds in HepG2 cells. CellTox Green Cytotoxicity Assay is a nonlytic, homogeneous, biofluorescent method to measure cytotoxicity in cell culture after experimental manipulation. The assay system uses a proprietary asymmetric cyanine dye that is excluded from viable cells but preferentially stains the dead cell's DNA. […] Viable cells produce no appreciable increases in fluorescence. Therefore, the fluorescence signal produced by the binding interaction with dead cell DNA is proportional to cytotoxicity.
The mixture of HepG2 cell suspension and reagents were dispensed at 600cells/6 ul/well in 1536-well tissue culture treated black solid bottom plates using a Multidrop dispenser. After the assay plates were incubated at a 37 C/5% CO2 incubator for 5 hours, 23 nL of compounds dissolved in DMSO, positive and negative controls was transferred to the assay plate by a pintool work station. The plates were incubated at 37 C for 40 hours. The fluorescence intensity were measured at 0h, 8h, 16h, 24h, 32h and 40h time points using ViewLux plate reader during compound treatment.
For the molecule `Cc1cc(C(C)(C)c2cc(C)c(O)c(C)c2)cc(C)c1O`, the Potency entry was “inactive”.
`Oc1c(Br)c(Br)c(Br)c(Br)c1Br`: the Potency entry was “inactive”.
As to `Cc1cc(N=Nc2ccccc2C)ccc1N`, the Potency entry is “inactive”.
As for `COC12CC[C@@]3(C[C@@H]1C(C)(O)C(C)(C)C)[C@H]1Cc4ccc(O)c5c4[C@@]3(CCN1CC1CC1)[C@H]2O5` (stereo not given in full), the Potency result was “inactive”.
On to `Oc1ccc(C2(c3ccc(O)cc3)CCCCC2)cc1`, for which the Potency entry is “inactive”.
For the molecule `CCCSP(=O)(OCC)SCCC`, the Potency result was “inactive”.
In the case of `ClC1=C(Cl)C2(Cl)C3C(Cl)C=CC3C1(Cl)C2(Cl)Cl` (stereo not given), the Potency entry was “inactive”.
Regarding `N#CCCO`, the Potency result was “inactive”.
With `COCC(=O)N(c1c(C)cccc1C)[C@H](C)C(=O)OC`, the Potency entry was “inactive”.
With `CC1(c2ccc(Oc3ccccc3)cc2)OC(=O)N(Nc2ccccc2)C1=O` (stereo not given), the Potency result is “inactive”.
As for `N#CCCC(Br)(C#N)CBr` (stereo not given), the entry is “inactive”.
In the case of `CC(Cc1ccc(C(C)(C)C)cc1)CN1C[C@@H](C)O[C@@H](C)C1` (stereo not given in full), the Potency result is “inactive”.
Regarding `O=C(Nc1ccc2[nH]ccc2c1)c1cc2cc(F)ccc2n1Cc1cccc(F)c1`, the Potency entry was “inactive”.
For `Cl/C=C\CCl`, the Potency entry was “inactive”.
For `Oc1ccc(C2(c3ccc(O)cc3)c3ccccc3-c3ccccc32)cc1`, the Potency entry was “inactive”.
Turning to `c1ccc2c(c1)[nH]c1cnccc12`, the Potency entry was “inactive”.
As for `COc1ccc(/C(=C/C(=O)N2CCOCC2)c2ccc(Cl)cc2)cc1OC`, the entry is “inactive”; as for `C[C@H]1CC[C@@H]2[C@@H](C)[C@H]3[C@H](C[C@H]4[C@@H]5CC=C6CC(O[C@@H]7O[C@H](CO)[C@H](O)[C@H](O[C@@H]8O[C@H](CO)[C@@H](O)[C@H](O)[C@H]8O)[C@H]7O[C@H]7O[C@@H](C)[C@H](O)[C@@H](O)[C@H]7O)CC[C@]6(C)[C@H]5CC[C@]34C)N2C1` (stereo not given in full), “inactive”; as for `c1ccc(OCC2CO2)cc1` (stereo not given), “inactive”.
In the case of `O=C(NC(=O)c1c(F)cccc1F)Nc1cc(Cl)c(OC(F)(F)C(F)F)c(Cl)c1`, the Potency entry was “inactive”.
As to `BrC(Br)C(Br)(Br)Br`, the Potency result is “inactive”.
For the molecule `Cn1[nH]nnc1=S`, the Potency result was “inactive”.
As for `CCS(=O)(=O)c1cccnc1S(=O)(=O)NC(=O)Nc1nc(OC)cc(OC)n1`, the entry is “inactive”; as for `FC(Cl)(Cl)Cl`, “inactive”.
With `Oc1c(Cl)c(Cl)cc(Cl)c1Cl`, the Potency entry is “inactive”.
Take `CCCCOP(=O)(CCCC)OCCCC`: the Potency result was “inactive”.
For the molecule `N#Cc1ccccc1N`, the Potency result was “inactive”.
Consider `O=[N+]([O-])O.O=[N+]([O-])O.[Cd]`, for which the Potency result was “inactive”.
Then `CC(=O)OC1(c2ccccc2)CCN(CCc2ccccc2)CC1`, with “inactive”; and `O=C(CCl)C(Cl)Cl`, with “inactive”; and `Nc1ccc([N+](=O)[O-])cc1Cl`, with “inactive”.
In the case of `O=[N+]([O-])c1c2ccccc2cc2ccccc12`, the Potency entry was “inactive”.
For the molecule `O=C(CCCN1CCC2(CC1)C(=O)NCN2c1ccccc1)c1ccc(F)cc1`, the Potency result was “inactive”.
As for `CN(C)C1CSSSC1`, the entry is “inactive”.
Then `CC(=O)O[C@H]1CC[C@@]2(C)C(=CC[C@@H]3[C@@H]2CC[C@]2(C)C(=O)CC[C@@H]32)C1`, with “inactive”; and `COc1ccc(N)cc1N`, with “inactive”; and `CC(C)CBr`, with “inactive”.
For `CCOc1cc(C(C)(C)C)ccc1C1COC(c2c(F)cccc2F)=N1` (stereo not given), the Potency entry is “inactive”.
For the molecule `CC(C)(c1ccc(O)c(-c2ccccc2)c1)c1ccc(O)c(-c2ccccc2)c1`, the Potency entry is “inactive”.
As for `COC[C@H](C)N(C(=O)CCl)c1c(C)csc1C`, the entry is “inactive”.
